# This excerpt belongs to a sample that is enriched for hits.
# Dicer processing: inhibitors of human Dicer processing of pre-microRNA; z-score at 25 µM; 47,000 compounds, 6% hits; Q9UPY3; cat-ELCCA pre-miR-21 Dicer processing, chemiluminescence; hits give high values; in the data active = z-score above about 3, passing the limit was not always enough;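 note: plate controls were vehicle for no effect and no enzyme for full effect; higher signal means more uncleaved substrate so more Dicer inhibition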
# Active calls of the source: *.
SMILES,Dicer processing
COCCOc1nc2c(c(=O)n(C)c(=O)n2C)n1CCc1ccccc1,1.6
COc1ccc(/C=C2/N=C(c3ccccc3)OC2=O)cc1OCc1ccccc1,-0.86
CC(C)(C)CNC(=O)NC(=O)c1ccc(F)c(Cl)c1,-2.1
COC(=O)COc1ccc2c(=O)c(Oc3cc(C)cc(C)c3)c(C(F)(F)F)oc2c1,-0.48
CSc1nc2c(Cl)cccc2c2c1c(=O)[nH]n2C,3.6*
COc1ccc(OCC(O)Cn2c(NC3CCCCC3)nc3c2c(=O)n(C)c(=O)n3C)cc1 (centres undefined),3.3*
COC(=O)c1ccc(C(=O)Nc2c(C(N)=O)oc3ccccc23)cc1,3.6*
CCCCc1n(CC(=O)c2ccccc2)c2ccccc2[n+]1C,0.12
COc1ccc(CN2CCN(Cc3c[nH]c4ccccc34)CC2)c(OC)c1,2.4
Cc1cc(=O)oc(C)c1C(=O)OCC(=O)c1ccc(Br)cc1,5*
O=c1[nH]c(Nc2nc(-c3ccccc3)c3cc(Cl)ccc3n2)nc2c1CCC2,-0.22
Cc1nn(CC(=O)N/N=C/c2c(F)cccc2Cl)c(C)c1Br,-1.9
COc1ccccc1N1C(=O)CC(N2CCN(c3ccc(F)cc3)CC2)C1=O (centres undefined),0.32
CC(C)(CC(=O)O)CC(=O)N1CCN(c2ccccn2)CC1,4.1*
COc1ccccc1NS(=O)(=O)c1cccc(S(=O)(=O)c2ccc(Br)cc2)c1,2.7
COc1ccc(C2C3=C(CC(C)(C)CC3=O)Nc3nc(N)[nH]c(=O)c32)cc1 (centres undefined),-1
COc1ccccc1N1CCN(S(=O)(=O)c2ccccc2)CC1,0.58
COC(=O)c1scc(C)c1NC(=O)C(Cl)(Cl)Cl,-1.3
CN(C)c1ccc(CNCCC(c2ccccc2)C2CCOC(C)(C)C2)cc1 (centres undefined),-0.19
CCOc1cc(-c2ccc(OC)cc2)cc(=O)c2c(C)oc(C)c12,-0.25
N=C(N)SCc1c(F)cccc1Cl,0.92
COc1ccccc1C1Nc2ccc(C)cc2-c2cc(C)nn21 (centres undefined),3.5*
CC(C)(C)NC(=S)N/N=C/C=N/NC(=S)NC(C)(C)C,4.3*
CCOC(=O)N1CCN(S(=O)(=O)c2c(C)cc(C)cc2C)CC1,1.2
COC(=O)c1c(NC(=O)CCC(=O)O)sc2c1CC(C)(C)OC2,0.59
SMILES,Dicer processing
NC(N)=NC(N)=Nc1ccccc1Oc1ccc(Cl)cc1Cl,-0.48
O=C1ON=C(c2ccccc2)/C1=C1\SC(C(=O)c2ccccc2)=NN1c1ccccc1,3.5*
CCCCC(C(=O)OC)N1C(=O)C2C3c4ccccc4C(c4ccccc43)C2C1=O (centres undefined),-0.46
NC(Cc1c[nH]c2ccc(Br)cc12)C(=O)O (centres undefined),-0.81
Cc1nn(-c2ccccc2)c(C)c1C(=O)O,8.4*
CCOc1ccc(/C(O)=C2\C(=O)C(=O)N(c3nnc(C)s3)C2c2ccc(OC)cc2)cc1 (centres undefined),1.4
C=C(C)Cn1c(NCCO)nc2c1c(=O)[nH]c(=O)n2C,-0.09
Cc1ccc(C)c(S(=O)(=O)N(C(=O)c2cccnc2)c2ccc3oc(=O)sc3c2)c1,13
COc1ccc(-c2nc(NCCc3c[nH]c4ccc(OC)cc34)sc2C)cc1,0.02
O=C1c2ccccc2-c2c1c1ccccc1c(=O)n2CC1CC1,-0.55
Cc1ccccc1CSc1nc2c(c(=O)n(C)c(=O)n2C)n1C,5.2*
CCCCCSc1nnc2[nH]c(=O)cc(N)n12,4.5*
O=S(=O)(/C=C/c1ccccc1)c1ccc(F)c(Cl)c1,-0.86
Nc1nc2ccc(CC(=O)O)cc2s1,-2.3
O=C(Nc1ccc(Oc2c(Cl)cccc2Cl)nc1)c1ccc2c(c1)CCO2,-0.17
N#Cc1nc(COc2cccc(Cl)c2)oc1N1CCCCC1,3.9*
CCOC(=O)c1sc(N2C(=O)c3oc4ccccc4c(=O)c3C2c2ccc(C)cc2)nc1C (centres undefined),-0.35
CCN1CCN(Cc2ccc3cccnc3c2O)CC1,-1.2
O=C(NCc1ccc2c(c1)OCO2)C1CC(c2cccc(Br)c2)=NO1 (centres undefined),-0.75
O=C(O)c1ccc2c(c1)C1C=CCC1C(c1ccc(Cl)cc1)N2 (centres undefined),5.2
Cc1nc2ccccc2c(C(=O)O)c1C(=O)O,-1.6
CC(C)(C)OC(=O)N/N=C\c1cccc2ccccc12,-1.2
CCOC(=O)C1=C(C)NC2=C(C(=O)CC(c3ccccc3)C2)C1c1ccc(C)o1 (centres undefined),1.2
O/N=C/N=C(NOCc1c(F)cccc1Cl)c1ccc(Cl)cc1,-0.95
COC(=O)C/C(=N/Nc1c(Cl)cc(C(F)(F)F)cc1Cl)C(=O)OC,-0.62
SMILES,Dicer processing
C/C(=N\O)c1ccn(S(=O)(=O)c2ccc(Cl)cc2)c1,0.09
Cn1c(=O)[nH]c(=O)c2c1nc(NCc1ccco1)n2CC(O)COc1ccccc1 (centres undefined),-1.6
O=C1c2oc3ccc(F)cc3c(=O)c2C(c2cccc(O)c2)N1Cc1ccccc1 (centres undefined),0.78
CC1CCCCN1C(=O)C1c2ccccc2Oc2ccccc21 (centres undefined),1
COc1ccc(C2CC(=O)c3cnc(NC4OC(=O)c5ccccc54)nc3C2)cc1OC (centres undefined),-1.3
Oc1ccc(O)c(Sc2nnnn2-c2ccccc2)c1,3.2*
CCOC(=O)C1(C)C=C(Nc2ccc(OCC)cc2)C(=O)N1c1ccc(OCC)cc1 (centres undefined),3.2*
CC1=CC(C)(C)Nc2ccc(OC(=O)c3ccccc3Br)cc21,4*
CC1=C(C(=O)OC2CCCC2)C(c2cccnc2)C2=C(CC(C)(C)CC2=O)N1 (centres undefined),0.63
Oc1ccc(F)cc1-c1ccnc2cc(-c3ccc(Cl)cc3)nn12,4*
CCOC(=O)/C(C#N)=C/Nc1ccc2oc3ncccc3c(=O)c2c1,-1.1
Cc1ccc(C(=O)CC(Sc2ccccc2N)c2ccc([N+](=O)[O-])cc2)cc1 (centres undefined),-2.1
Cc1ccc(S(=O)(=O)Nc2ccc(-c3cn4cccc(C)c4n3)cc2)c(C)c1,6.1*
O=[N+]([O-])c1cccc(-c2noc(CSC3=NCCN3)n2)c1,-1.1
Nc1ccc(-c2nc3cc(N)ccc3n2-c2ccccc2)cc1,3.4*
O=C1CSC(=Nc2ccc(Cl)cc2)N1Cc1ccco1,-0.33
O=C1/C(=C/c2ccc(Cl)cc2)CC/C1=C\c1ccc(Cl)cc1,-0.47
Cc1nc2ccccc2n1-c1ccccc1,-1.5
COc1ccc(NC(=O)Nc2cncc(C#Cc3ccccc3)c2)cc1,0.81
Cc1ccc(S(=O)(=O)Nc2cc(Cl)c3oc(=O)sc3c2)cc1,11*
COc1cc(C2C(C(=O)OC3CCCCC3)=C(C)NC3=C2C(=O)CC(C)(C)C3)cc(Cl)c1O (centres undefined),0.67
CSc1sc(C(=O)Nc2ccc(F)cc2F)c(-c2cccs2)c1C#N,-0.72
Cc1cc(-c2nn(C)c(=O)c3ccccc23)cc(C)c1OCC(=O)NNC(=O)Nc1ccccc1,-0.16
COCCOC(=O)C1=C(C)N=C2SCCC(=O)N2C1c1ccc(OC(C)=O)cc1 (centres undefined),-0.02
CCOC(=O)c1ccc(Oc2nc(N(C)C)nc(N(C)C)n2)cc1,1.7
Cc1ccc(C(=O)/C=C/Sc2nc3ccc(C)cc3[nH]2)cc1,1.1
O=C(C1Sc2nnc(-c3ccccc3)n2NC1c1ccccc1)N1CCCC1 (centres undefined),-0.08
O=C(O)CC(C(=O)O)c1c[nH]c2ccccc12 (centres undefined),0.21
O=C(O)CSCC(=O)Nc1ccc2c(c1)C(=O)OC2,-3.1
COc1ccc(S(=O)(=O)Nc2cc(Cl)c3oc(=O)sc3c2)cc1,8.9*

# Screening data (PubChem)
